40 sequences from the supplement of paper PMC6555819 can be followed below.

For one assay, the system named is PPARg:RXRa IVT, anti-PPARg (NR concentration 270 nM, RXRa partner concentration 90 nM). Put plainly: PBM binding z-score (relative to random genomic background probes); higher = stronger binding; sequences stand for … in GC…GCGATTGACAGCGTAGAATGAAGG
The essentials: (§1)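 Antibodies against each partner of ligand-free nuclear receptor dimers (one per run) detected binding on custom Agilent 4×180K protein-binding microarrays after 1 h incubation. The double-stranded probes had 34-nt variable regions carrying direct-repeat seeds, single-nucleotide variants, half-site ablations and random human genomic background sequences. Binding z-scores, from regression-normalized fluorescence, use the random background probes as reference.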
Consider CCCACTGGGGCATAAGGTTACCATAAGCCAGCCC, for which the PBM binding z-score amounted to 4.87.

GCTTACGGGTCAAACGTTATAGCATGAATAGAAT showed a PBM binding z-score of 4.1.

With TCTCGGATGACACGAAGGTCAGAGCTTTCCAGAG, the PBM binding z-score stood at 0.539.

Take ATCTCTAGGTAAAATTTCAGTGAATCCCGAGGAT: the PBM binding z-score was 1.35.

Turning to CATACAGGGTCAGCTAGGCGAGAGTAGGGACGGC, the PBM binding z-score was 2.05.

For the sequence GAAACGAGGGCAAGTTGATAGCAGAGTTTGATGG, the PBM binding z-score was 4.04.

In turn, GCATATAGGTAATACAAGGTGAAAATCCGATTGT had a PBM binding z-score of 3.21.

Sequence CCTAGTTGGTCAGGAGGTCAGACACCGGATATGA registered a PBM binding z-score of 2.24.

CCTTACGGCTCACGAGGTTATAGCACGACGAGCG returned a PBM binding z-score of -0.209.

Sequence CCTCGGAGGAGAACAGGAGGTCAGAGCTGCCAGA registered a PBM binding z-score of 0.248.

As to TAGCCTTGGTCATGCGGGCCAGTATAGTGTCGGC, the PBM binding z-score worked out at 0.0959.

In turn, AGAATGAGTTTACCAAAGATCAGGGAAACGCTTG came in with a PBM binding z-score of -0.237.

The sequence ACTCGGAGGACAAAGGTCTGAGCTACGCCAGTGA registered a PBM binding z-score of 0.315.

In the case of TTACCAAGGGGAAAGGTCGTTGATGCACGCCTTG, the PBM binding z-score turned out to be 2.61.

CCTACTGGGCCACGAATGGTCATTGATTCAGTGA gave a PBM binding z-score of 5.07.

Sequence CGTCAAAGTTCAACTAAGGAAACGTAAAGCACGC came in with a PBM binding z-score of 1.62.

On to TCTTGTAGATCAAGGAGGTTAAGAAAGCCTGAGT, for which the PBM binding z-score worked out at 0.772.

On to AATACAGGGTCACTAGGACAGAGTAGGTACGAAT, for which the PBM binding z-score came to 5.7.

In turn, GTTCGGAGGACAAGGTCAGAGCTTTGTCCGTAGA had a PBM binding z-score of 0.927.

The sequence TGAATGAGGTTAAAGATCAGGTAACGTGGCGTCG had a PBM binding z-score of 3.62.

Consider AATACAGGGTCACTAGGCCAGATTAGGTACGAAT, for which the PBM binding z-score was determined as 5.68.

Sequence GCAGACAGGTGTAACGCAGGTAACTCAGGGTGGC came in with a PBM binding z-score of -0.366.

In turn, CTACCAAGGTGAACAAGGTCGCTGATTACTATTC yielded a PBM binding z-score of 2.81.

Consider CTTAGCAGGCCAGGGTCACTCAAGCATTTCGCTT, for which the PBM binding z-score worked out at 1.72.

On to CCTACTGAGCCATTCAGAGGTCATTGATCATATG, for which the PBM binding z-score worked out at 1.12.

As to GGAAAGAGGGCAAGTTGATAGCAGAGTTTGATGG, the PBM binding z-score was 2.18.

ATCTCTAGGTAACAAGTTCAGTGGAAGAGAGGAC: the PBM binding z-score was 3.02.

The sequence TCTCGGCGGACACGAAAGGTCAGAGCTCGACATC displayed a PBM binding z-score of 0.541.

Take CCTTACTGGTCACTGACAGGTTATAGCATTTGGA: the PBM binding z-score turned out to be 0.777.

CGACCAAGGTCAGCAGGTCAGTGAAAGCGACGTG yielded a PBM binding z-score of 3.64.

TCTTGTAGATCAACAGAGGTTAAGAAAGTGCGCT showed a PBM binding z-score of 0.862.

CCTAGTTGGTCAAGGTCACACTCGCTATAGGTAC had a PBM binding z-score of 3.35.

Take CAAACTAGGTCAAGAGATCAAAGTCCGCTTCCCG: the PBM binding z-score came out at 8.28.

Consider CTACTAAGGTGAACAAGGTCGTTGATTACTATTC, for which the PBM binding z-score worked out at 3.07.

For CGTCCAAGGTCAAGGCCAGTGAAAGAGACTCGAA, the PBM binding z-score is 3.4.

Sequence ATCTCTGGGTAAGACTCAGTTCAGTGAAGAACGC registered a PBM binding z-score of 1.22.

GCTAGTTGGTCAGTAAAAGGACACACACCGGTCG registered a PBM binding z-score of 0.5.

CCGACTGGGCCAAAAAGGTCATTGATGCCGATAA had a PBM binding z-score of 2.62.

Regarding TAGCCTAGGTCATTCAGGGGCCAGGATAGAAAGC, the PBM binding z-score worked out at 2.85.

The sequence GCGACTGGGGCAGCAGCAGGTTACCATAACTTAA gave a PBM binding z-score of 2.23.

The test system of the next assay is PPARg DBDmut:RXRa IVT, anti-PPARg (DBD mutation: PPARg1 K132A/R137A, NR concentration 270 nM, RXRa partner concentration 90 nM). The assay is described as above. The essentials:
as §1
For the sequence CCCACTGGGGCATAAGGTTACCATAAGCCAGCCC, the PBM binding z-score was -0.75.

Take GCTTACGGGTCAAACGTTATAGCATGAATAGAAT: the PBM binding z-score was 1.95.

In turn, TCTCGGATGACACGAAGGTCAGAGCTTTCCAGAG registered a PBM binding z-score of -0.684.

On to ATCTCTAGGTAAAATTTCAGTGAATCCCGAGGAT, for which the PBM binding z-score came out at 0.773.

Turning to CATACAGGGTCAGCTAGGCGAGAGTAGGGACGGC, the PBM binding z-score is 0.279.

Sequence GAAACGAGGGCAAGTTGATAGCAGAGTTTGATGG registered a PBM binding z-score of 0.483.

The sequence GCATATAGGTAATACAAGGTGAAAATCCGATTGT had a PBM binding z-score of 0.778.

Take CCTAGTTGGTCAGGAGGTCAGACACCGGATATGA: the PBM binding z-score turned out to be 0.271.

Turning to CCTTACGGCTCACGAGGTTATAGCACGACGAGCG, the PBM binding z-score is -0.288.

CCTCGGAGGAGAACAGGAGGTCAGAGCTGCCAGA displayed a PBM binding z-score of -1.26.

With TAGCCTTGGTCATGCGGGCCAGTATAGTGTCGGC, the PBM binding z-score was -0.481.

Take AGAATGAGTTTACCAAAGATCAGGGAAACGCTTG: the PBM binding z-score was found to be 0.734.

The sequence ACTCGGAGGACAAAGGTCTGAGCTACGCCAGTGA gave a PBM binding z-score of -0.994.

In the case of TTACCAAGGGGAAAGGTCGTTGATGCACGCCTTG, the PBM binding z-score was 0.358.

The sequence CCTACTGGGCCACGAATGGTCATTGATTCAGTGA gave a PBM binding z-score of -0.0715.

Sequence CGTCAAAGTTCAACTAAGGAAACGTAAAGCACGC yielded a PBM binding z-score of 1.02.

For TCTTGTAGATCAAGGAGGTTAAGAAAGCCTGAGT, the PBM binding z-score stood at 0.58.

AATACAGGGTCACTAGGACAGAGTAGGTACGAAT gave a PBM binding z-score of 2.64.

On to GTTCGGAGGACAAGGTCAGAGCTTTGTCCGTAGA, for which the PBM binding z-score is -0.706.

As to TGAATGAGGTTAAAGATCAGGTAACGTGGCGTCG, the PBM binding z-score turned out to be 0.604.

With AATACAGGGTCACTAGGCCAGATTAGGTACGAAT, the PBM binding z-score stood at 1.98.

GCAGACAGGTGTAACGCAGGTAACTCAGGGTGGC: the PBM binding z-score is -0.91.

CTACCAAGGTGAACAAGGTCGCTGATTACTATTC had a PBM binding z-score of 0.217.

For CTTAGCAGGCCAGGGTCACTCAAGCATTTCGCTT, the PBM binding z-score is -0.582.

In turn, CCTACTGAGCCATTCAGAGGTCATTGATCATATG showed a PBM binding z-score of 0.0537.

GGAAAGAGGGCAAGTTGATAGCAGAGTTTGATGG returned a PBM binding z-score of 0.748.

As to ATCTCTAGGTAACAAGTTCAGTGGAAGAGAGGAC, the PBM binding z-score was 0.956.

TCTCGGCGGACACGAAAGGTCAGAGCTCGACATC yielded a PBM binding z-score of -0.347.

CCTTACTGGTCACTGACAGGTTATAGCATTTGGA had a PBM binding z-score of 0.395.

In turn, CGACCAAGGTCAGCAGGTCAGTGAAAGCGACGTG gave a PBM binding z-score of -0.557.

In the case of TCTTGTAGATCAACAGAGGTTAAGAAAGTGCGCT, the PBM binding z-score amounted to 0.181.

For the sequence CCTAGTTGGTCAAGGTCACACTCGCTATAGGTAC, the PBM binding z-score came to 0.792.

CAAACTAGGTCAAGAGATCAAAGTCCGCTTCCCG showed a PBM binding z-score of 2.03.

The sequence CTACTAAGGTGAACAAGGTCGTTGATTACTATTC gave a PBM binding z-score of 0.656.

Sequence CGTCCAAGGTCAAGGCCAGTGAAAGAGACTCGAA had a PBM binding z-score of 0.269.

The sequence ATCTCTGGGTAAGACTCAGTTCAGTGAAGAACGC displayed a PBM binding z-score of 0.795.

Sequence GCTAGTTGGTCAGTAAAAGGACACACACCGGTCG showed a PBM binding z-score of 0.0692.

With CCGACTGGGCCAAAAAGGTCATTGATGCCGATAA, the PBM binding z-score was -1.21.

Sequence TAGCCTAGGTCATTCAGGGGCCAGGATAGAAAGC yielded a PBM binding z-score of 0.258.

On to GCGACTGGGGCAGCAGCAGGTTACCATAACTTAA, for which the PBM binding z-score was -1.15.
